Measurements from PubChem BioAssay AID1851 (National Center for Advancing Translational Sciences (NCATS), 2009).
About 5,100 (32%) of roughly 16,000 compounds were called active. Roughly 25% stayed inconclusive and do not appear here. This is one part of the list. Values without a mark were called inactive. Calls come from the whole dose curve; as a rule, active = well fitted curve in the direction sought with a large enough effect; inconclusive = small, poorly fitted or top-dose-only effect, or effect the other way; inactive = no such curve, though single readings can be large or run the other way.

Each compound was assayed against Cytochrome P450 3A4 (Homo sapiens) (UniProt P08684) (assay: Cytochrome panel assay with activity outcomes). Conditions: recombinant CYP, pro-luciferin dealkylation, luminescence, p450-cyp3a4; series mostly up to 57.1 µM.
% is set by controls: 0 for no effect and ±100 for the full control effect.

Chain of Cytochrome P450 3A4 (Homo sapiens) (P08684 whole entry, looked up): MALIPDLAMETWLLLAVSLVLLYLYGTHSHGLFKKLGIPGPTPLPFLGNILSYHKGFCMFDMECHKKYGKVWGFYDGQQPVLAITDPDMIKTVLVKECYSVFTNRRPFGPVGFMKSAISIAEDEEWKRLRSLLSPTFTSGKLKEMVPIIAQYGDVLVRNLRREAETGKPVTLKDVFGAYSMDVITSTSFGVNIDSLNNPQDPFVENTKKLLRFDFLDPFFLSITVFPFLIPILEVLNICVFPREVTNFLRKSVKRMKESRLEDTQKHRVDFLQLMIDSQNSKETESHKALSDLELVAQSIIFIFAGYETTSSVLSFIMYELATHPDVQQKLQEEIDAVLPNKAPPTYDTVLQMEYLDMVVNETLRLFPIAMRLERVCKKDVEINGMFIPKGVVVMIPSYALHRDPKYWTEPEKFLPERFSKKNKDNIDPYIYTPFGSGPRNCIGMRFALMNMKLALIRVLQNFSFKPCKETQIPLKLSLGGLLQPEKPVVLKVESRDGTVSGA

| Compound | AC50 | activity, negative = inhibition |
| --- | --- | --- |
| Oc1ccc(Cl)cc1C=Nc1cnc2ccccc2c1 | – | -12.5% [at 11.4 µM] |
| COc1ccc2c(c1)Cc1cc(N=[N+]([O-])c3ccc4c(c3)Cc3cc(OC)ccc3-4)ccc1-2 | 5.01 µM (active) | – |
| CN(C)c1nc(-c2cccc(NS(C)(=O)=O)c2)nc2ccccc12 | 6.31 µM (active) | – |
| C[C@H](NC(=O)c1ccc(Cl)c(Cl)c1)c1ccc(-c2ccccc2)cc1 | – | -6.52% [at 11.4 µM] |
| C=CCSc1nc(Oc2ccccc2)c2sccc2n1 | 10 µM (active) | – |
| CCN(CC)CCNC(=O)c1cc(Cl)c(N)cc1OC | inactive | – |
| O=C(NCCN1CCN(C(=O)C(c2ccccc2)c2ccccc2)CC1)C(=O)Nc1ccccc1 | inactive | – |
| COCCn1c(=O)c(-c2ccc(Cl)cc2)nc2cnc(OC)nc21 | 7.94 µM (active) | – |
| COc1ccc(C(=O)OC(C)CN2CCN(C)CC2)cc1OC (stereo not given) | inactive | – |
| O=S(=O)(c1cnccc1N1CCN(/N=C/c2ccccc2)CC1)N1CCCCC1 | 0.891 µM (active) | – |
| Cc1ccc(-n2c(C)cc(C(=O)CSc3n[nH]c(N)n3)c2C)cc1 | 10 µM (active) | – |
| COc1ccc(Oc2ncc3nc(-c4cccs4)c(=O)n(C)c3n2)cc1 | 3.98 µM (active) | – |
| CCCNC1CCS(=O)(=O)C1 (stereo not given) | inactive | – |
| O=C(CSc1nnc2sc3ccccc3n12)NCc1ccco1 | – | -18.1% [at 11.4 µM] |
| COc1cnc(-c2ccccn2)nc1Oc1ccc(Cl)c2ccccc12 | 14.1 µM (active) | – |
| Cc1ccccc1OCCCN1CCCC1 | inactive | – |
| CC[C@@H]1OC(=O)[C@H](C)[C@H](O[C@@H]2C[C@](C)(OC)[C@H](O)[C@H](C)O2)[C@H](C)[C@H](O[C@@H]2O[C@@H](C)C[C@@H](N(C)C)[C@@H]2O)[C@](C)(O)C[C@H](C)[C@@H]2N[C@H](COCCOC)O[C@H]([C@@H]2C)[C@]1(C)O | inactive | – |
| Nc1nc(SCc2ccccc2[N+](=O)[O-])c2[nH]cnc2n1 | 3.16 µM (active) | – |
| N=C(N)C(N=Nc1ccccc1)C(=N)N (stereo not given) | – | -1.93% [at 11.4 µM] |
| CC1CCN(CCc2nc3cc(NC(=O)NC4CCCCC4)ccc3n2C)CC1 | inactive | – |
| CC1(C)C(=O)C(c2ccccc2)=C2CN3C(=O)N(CCc4ccccc4)C(=O)C3(Cc3ccc(F)cc3)C=C21 (stereo not given) | 3.16 µM (active) | – |
| CC(C)C(NC(=O)OCc1ccccc1)C(=O)O (stereo not given) | inactive | – |
| CCCN1C(=O)C(Cc2nc3ccccc3c(=O)n2C)c2ccccc21 (stereo not given) | 7.94 µM (active) | – |
| Cn1cccc1C(=O)N1CCC[C@@]2(CCN(Cc3ccc(C#N)cc3)C2)C1 | 12.6 µM (active) | – |
| O=C(O)/C=C\C(=O)NCc1ccccc1 | inactive | – |
| COc1ccc(C(=O)Oc2cc(/C=N/NS(=O)(=O)c3ccc(C)cc3)ccc2OC)cc1 | – | -26% [at 2.29 µM] |
| CC(C)OC(=O)c1cc2c(OC[C@@H](O)CNC(C)(C)C)cccc2[nH]1 | inactive | – |
| c1csc(CNc2ccnc(-c3ccc4c(c3)OCO4)n2)c1 | 1 µM (active) | – |
| Oc1c(CN2CCCCC2)cc(Br)c2cccnc12 | inactive | – |
| COc1ccc(Oc2nc3ccccc3nc2C(F)(F)F)cc1 | – | 2.66% [at 2.29 µM] |
